This is an account of results in the supplement of paper PMC13380429.

For assay [1], the system named is Vero E6 infected with SARS-CoV-2. Kind of assay: morphology score (similarity to uninfected cells); higher = more like uninfected cells. Conditions: 24 h.
The test system is the same in assay [2]. Kind of assay: SARS-CoV-2 infection rate relative to infected DMSO; higher = more infection, active = 60 or less. The conditions noted are these: 24 h.

`CCOC(=O)c1ncc2[nH]c3cccc(OC(C)C)c3c2c1C` (10 µM) returned a morphology score in assay [1] of 0.286. Also, the SARS-CoV-2 infection rate in assay [2] was 88.5% (inactive).

As for `CC(=O)N(CC(O)CO)c1c(I)c(C(=O)NCCO)c(I)c(C(=O)NCC(O)CO)c1I` (centres undefined) [ioxilan] (10 µM), in assay [1], the morphology score was determined as 0.00249. Also, in assay [2], the SARS-CoV-2 infection rate is 114% (inactive).

For `Nc1nc(NCCc2ccc(O)cc2)nc2nc(-c3ccco3)nn12` (10 µM), the morphology score in assay [1] is -0.0969. Further, the SARS-CoV-2 infection rate in assay [2] is 111% (inactive).

Molecule `Nc1ccncc1` [dalfampridine] (10 µM) gave a morphology score in assay [1] of 0.0807. Also, the SARS-CoV-2 infection rate in assay [2] was 103% (inactive).

The molecule `C=C1c2cccc(O)c2C(=O)C2=C(O)[C@]3(O)C(=O)C(C(N)=O)=C(O)[C@@H](N(C)C)[C@@H]3[C@@H](O)[C@H]12` [methacycline] (0.833333 µM) showed a morphology score in assay [1] of 0.0945. Also, the SARS-CoV-2 infection rate in assay [2] was 103% (inactive).

For the molecule `CCNC(=O)/C=C/c1cccc(Br)c1` [cinromide] (10 µM), in assay [1], the morphology score amounted to 0.135. In assay [2], the SARS-CoV-2 infection rate was 96% (inactive).

Regarding `O=c1[nH]c(=O)n([C@H]2C[C@H](O)[C@@H](CO)O2)cc1F` [floxuridine] (0.833333 µM), the morphology score in assay [1] was -0.065. In assay [2], the SARS-CoV-2 infection rate is 99% (inactive).

Consider `C[C@]12CC[C@@H]3c4ccc(OC(=O)N(CCCl)CCCl)cc4CC[C@H]3[C@@H]1CC[C@@H]2OP(=O)(O)O` [estramustine-phosphate] (10 µM), for which the morphology score in assay [1] is 0.0729. Also, in assay [2], the SARS-CoV-2 infection rate was 100% (inactive).

`CCN1CCN(C(=O)Cc2ccc(Nc3ncc(F)c(Nc4ccc(C(=O)Nc5ccccc5Cl)cc4)n3)cc2)CC1` [aurora-a-inhibitor-i] (10 µM) registered a morphology score in assay [1] of -0.072. In assay [2], the SARS-CoV-2 infection rate was 86% (inactive).

For `CC(c1cc2ccccc2s1)N(O)C(N)=O` (centres undefined) [zileuton] (10 µM), the morphology score in assay [1] was found to be 0.0704. Besides, in assay [2], the SARS-CoV-2 infection rate was 98.5% (inactive).

In the case of `O=c1c2ccccc2oc2ccccc12` [xanthone] (10 µM), the morphology score in assay [1] was found to be 0.219. Also, the SARS-CoV-2 infection rate in assay [2] is 104% (inactive).

`CCCN[C@H]1CCc2nc(N)sc2C1` [pramipexole] (10 µM) gave a morphology score in assay [1] of 0.032. For the same molecule, the SARS-CoV-2 infection rate in assay [2] is 120% (inactive).

The molecule `CCCS(=O)(=O)Nc1ccc(F)c(C(=O)c2c[nH]c3ncc(Cl)cc23)c1F` (10 µM) displayed a morphology score in assay [1] of -0.0271. Further, the SARS-CoV-2 infection rate in assay [2] is 114% (inactive).

`Oc1noc2c1CCNC2` [gaboxadol] (10 µM) had a morphology score in assay [1] of 0.0535. The SARS-CoV-2 infection rate in assay [2] was 106% (inactive).

`Clc1cc(Cl)c(OCC#CI)cc1Cl` [haloprogin] (10 µM): in assay [1], the morphology score was 0.57. Besides, the SARS-CoV-2 infection rate in assay [2] is 32% (active).

In the case of `O=C(NCc1ccc(Oc2ccccc2)cc1)c1nc(-c2cc(Br)c(O)c(Br)c2)no1` (0.833333 µM), in assay [1], the morphology score was 0.0493. In assay [2], the SARS-CoV-2 infection rate was 100% (inactive).

Regarding `O=C1c2ccccc2C(=O)C1c1ccc(Br)cc1` [bromindione] (10 µM), the morphology score in assay [1] is 0.204. Also, in assay [2], the SARS-CoV-2 infection rate was 93.5% (inactive).

In assay [1], `CCCCCCCCCCCCCCCCCCCCCCCCC(=O)O` [pentacosanoic-acid] (10 µM) came in with a morphology score of 0.211. Besides, in assay [2], the SARS-CoV-2 infection rate was 96% (inactive).

In the case of `O=C(c1ccc(CN2CCOCC2)cc1)N1CCN(C2CC2)CC1` [bavisant] (10 µM), in assay [1], the morphology score is -0.0555. The SARS-CoV-2 infection rate in assay [2] is 100% (inactive).

`CC(=O)O[C@H]1CC[C@@]2(C)C(=CC[C@@H]3[C@@H]2CC[C@]2(C)C(c4cccnc4)=CC[C@@H]32)C1` [abiraterone-acetate] (10 µM) yielded a morphology score in assay [1] of -0.0503. Further, the SARS-CoV-2 infection rate in assay [2] was 112% (inactive).

Turning to `CCC[C@H](Nc1nc(-c2ccc(NC(=O)NCC)c(OC)c2)ncc1C)c1cccnc1` (10 µM), the morphology score in assay [1] was -0.29. Besides, the SARS-CoV-2 infection rate in assay [2] was 116% (inactive).

Take `CCn1c(-c2nonc2N)nc2cncc(CNC3CCNCC3)c21` (10 µM): the morphology score in assay [1] came to 0.371. The SARS-CoV-2 infection rate in assay [2] was 106% (inactive).

Molecule `CNS(=O)(=O)Nc1nccc(Cc2c(C)c3ccc(Oc4ncccn4)cc3oc2=O)c1F` (0.833333 µM) yielded a morphology score in assay [1] of -0.0748. Further, the SARS-CoV-2 infection rate in assay [2] is 113% (inactive).

Turning to `NC(=S)N/N=C/c1coc2ccccc2c1=O.[Cl][Cu][Cl]` (10 µM), the morphology score in assay [1] was -0.124. Besides, the SARS-CoV-2 infection rate in assay [2] is 110% (inactive).

As to `CNC(=O)c1ccc(-c2cnc3ncc(Cc4ccc5ncccc5c4)n3n2)cc1F` (10 µM), in assay [1], the morphology score came to 0.0374. Besides, the SARS-CoV-2 infection rate in assay [2] was 98% (inactive).

On to `COCCOC(=O)C1=C(C)NC(C)=C(C(=O)OC/C=C/c2ccccc2)C1c1cccc([N+](=O)[O-])c1` (centres undefined) [cilnidipine] (10 µM), for which, in assay [1], the morphology score was determined as 0.171. The SARS-CoV-2 infection rate in assay [2] is 95% (inactive).

In the case of `Cc1oc(-c2ccccc2)nc1CCC(=O)c1ccc(CC2SC(=O)NC2=O)cc1` (centres undefined) [darglitazone] (10 µM), the morphology score in assay [1] turned out to be 0.276. Further, the SARS-CoV-2 infection rate in assay [2] is 98.5% (inactive).

Consider `C=CC(C)(C)c1cc(/C=C/C(=O)c2ccc(O)cc2)c(OC)cc1O` [licochalcone-A] (10 µM), for which the morphology score in assay [1] is -0.0626. Also, the SARS-CoV-2 infection rate in assay [2] is 114% (inactive).

`NS(=O)(=O)c1cc(C(=O)O)cc(N2CCCC2)c1Oc1ccccc1` [piretanide] (10 µM): in assay [1], the morphology score stood at 0.0293. In addition, in assay [2], the SARS-CoV-2 infection rate is 110% (inactive).

In the case of `O=[N+]([O-])c1cn2c(n1)OC[C@@H](OCc1ccc(-c3ccc(OC(F)(F)F)cc3)nc1)C2` (10 µM), the morphology score in assay [1] was -0.214. In addition, in assay [2], the SARS-CoV-2 infection rate was 110% (inactive).

As for `Nc1ncnc2c1ncn2[C@@H]1O[C@H](COP(=O)(O)O)[C@@H](O)[C@H]1O` [adenosine-phosphate] (10 µM), in assay [1], the morphology score was -0.114. Moreover, the SARS-CoV-2 infection rate in assay [2] was 113% (inactive).

As to `Cc1cc(O)cc2c1O[C@](C)(CCC[C@H](C)CCC[C@H](C)CCCC(C)C)CC2` [D-delta-tocopherol] (10 µM), the morphology score in assay [1] was -0.14. For the same molecule, in assay [2], the SARS-CoV-2 infection rate was 112% (inactive).
